An excerpt weighted towards active compounds, which were near 10% of everything screened.
BAZ2B block: inhibitors of human BAZ2B bromodomain; AlphaScreen BAZ2B-H3K14Ac peptide displacement; actives 4.4% (n = 360,000); AID 504333; Potency, µM (doses to about 114 µM), inactives show top-dose activity change, negative = inhibition, hits mostly inhibitors; note: % is set by controls: 0 for no effect and ±100 for the full control effect; nearly all actives have a fitted effect of over 60% in size
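Compounds, titrated to a top concentration of 110 uM, were incubated 30 min at room temperature with preformed BAZ2B/acetyl-K14 H3 peptide complex (50 nM each). Proximity signal was measured by AlphaScreen after 20 min with beads.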
GLS inh: blocks human kidney-isoform glutaminase activity | O94925 | GLS enzymatic activity, qHTS titration | Potency, µM (highest dose often 45.5 µM), for the others: at the top dose activity change, negative = inhibition, usual class: inhibitors | actives 0.21% (n = 410,000); note: % is set by controls: 0 for no effect and ±100 for the full control effect
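Read-out is an Amplex red fluorescence increase coupled through glutamate oxidase and HRP, measured before and after 30 min room-temperature incubation. hKGA is in 45 mM KH2PO4 (pH 8.2) with 0.02% Tween-20; glutamine added as 1mM solution.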
L3MBTL1 block: L3MBTL1 (human) inhibition; AID 485360; actives 0.66% (n = 230,000); Potency, µM (series often up to 57.1 µM), inactives show top-dose activity, negative = inhibition, actives largely listed as inhibitors; AlphaScreen L3MBTL1–H3K9me1 peptide binding; Q9Y468; note: % is set by controls: 0 for no effect and ±100 for the full control effect; nearly all actives have a fitted effect of over 60% in size
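L3MBTL1 50 nM + b-AHA-H3(1-15)K9me1 75 nM, 30 min RT; compound added, 30 min RT; streptavidin donor/Ni-chelate acceptor beads 10 ug/mL each final, 30 min RT dark; AlphaScreen read.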
HP1b chromo inh: blocks HP1-beta chromodomain binding to methylated histone tails; P83916; AlphaScreen HP1-beta / biotin-H3K9me3 peptide binding; actives 0.56% (n = 390,000); Potency, µM (series often up to 114 µM), without a hit: top-dose activity change, negative = inhibition, actives largely listed as inhibitors; AID 540317; note: nearly all actives have a fitted effect of over 70% in size
Target sequence (P83916 whole entry, looked up): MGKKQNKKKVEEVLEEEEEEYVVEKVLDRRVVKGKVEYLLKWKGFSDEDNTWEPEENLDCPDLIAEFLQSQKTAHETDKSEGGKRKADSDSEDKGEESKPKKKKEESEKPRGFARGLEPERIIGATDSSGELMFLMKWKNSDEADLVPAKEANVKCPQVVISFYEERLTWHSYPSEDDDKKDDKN
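HP1-beta protein (50 nM final) preincubated 30 min at room temperature with biotinylated H3(1-18)K9me3 peptide (50 nM) in PBS pH 7.4, 0.01% Tween-20, then compound added for 30 min. AlphaScreen streptavidin donor/nickel chelate acceptor beads (10 ug/mL final), 30 min dark, luminescence read.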
JMJD2A Tudor inh: JMJD2A Tudor domain (human) inhibition. O75164. AlphaScreen JMJD2A-Tudor / H3K4me3 peptide binding. Potency, µM (top dose mostly 114 µM), for inactives: at the highest dose activity change, negative = inhibition, usual class: inhibitors. actives 4.4% (n = 390,000). AID 504339; note: % is set by controls: 0 for no effect and ±100 for the full control effect; nearly all actives have a fitted effect of over 50% in size
G9a block: blocks human histone lysine methyltransferase G9a. Q96KQ7. G9a H3K9 monomethylation, AlphaScreen, 2 h. Potency, µM (highest dose often 102 µM), inactives show at the highest dose activity, negative = inhibition, most hits filed as inhibitors. actives 8.8% (n = 350,000); note: % is set by controls: 0 for no effect and ±100 for the full control effect; nearly all actives have a fitted effect of over 75% in size
Target sequence (Q96KQ7 913-1193 limits assumed): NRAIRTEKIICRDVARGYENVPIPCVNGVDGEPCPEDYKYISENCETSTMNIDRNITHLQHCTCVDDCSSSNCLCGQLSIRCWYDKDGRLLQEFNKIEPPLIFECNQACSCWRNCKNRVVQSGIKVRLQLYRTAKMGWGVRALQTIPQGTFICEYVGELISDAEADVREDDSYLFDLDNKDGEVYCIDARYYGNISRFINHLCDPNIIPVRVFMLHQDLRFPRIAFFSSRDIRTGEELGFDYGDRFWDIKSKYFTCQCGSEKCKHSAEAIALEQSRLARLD
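Readings reflect AlphaScreen signal from monomethyl-H3K9 antibody detection. HMT at 20 nM; substrate b-H3K9 500 nM; cofactor SAM 20 uM; 2 h RT reaction; compounds tested as titrations in qHTS with 15 min preincubation.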
Active calls of the source: *; ? = inconclusive; . = no result given; [ ] = remark or other dose. Calls come from the whole dose curve; as a rule, active = well fitted curve in the direction sought with a large enough effect; inconclusive = small, poorly fitted or top-dose-only effect, or another doubt; inactive = no such curve, though single readings can be large; an effect the other way counts as inactive or inconclusive. Potency is the fitted concentration of half-maximal effect.

SMILES	BAZ2B block	GLS inh	L3MBTL1 block	HP1b chromo inh	JMJD2A Tudor inh	G9a block
O=C(Nc1ccc(Cl)cc1F)C1CCCN(C2=NS(=O)(=O)c3ccccc32)C1 (stereo not given)	13.1%	3.7%	3.9%	21.6%	-17.9%	50.1µM*
COCCCNC(=O)c1c(NC(=O)Cc2coc3cc(C)ccc23)sc2c1CCCC2	-2.6%	14.2%	.	45.7%	-8.3%	-5.8%[59 µM]
CC1CCCCN1S(=O)(=O)c1ccc(C(=O)Nc2nnc(-c3ccccn3)o2)cc1 (stereo not given)	.	-0.2%	.	41.1%	-30.1%	-25.3%
COc1ccc(CN2CCN(Cc3c[nH]c4ccccc34)CC2)c(OC)c1	.	7.5%	.	.	.	.
COc1ccccc1NC(=O)c1cc2ccccc2o/c1=N\O	79.4µM*	-17.4%	3.7%	-7.4%	?	14.1µM*
CCOC(=O)c1sc2ccccc2c1S(=O)(=O)Nc1c(C)cccc1C	1.0%	-7.3%	.	-6.6%	-23.3%	6.8%[59 µM]
Cc1cccc(NC(=O)CSc2nc(-c3cccs3)nc3cc(=O)[nH]n23)c1	79.4µM*	?	.	?	?	-38.0%[59 µM]
CN(C)CCN(C(=O)c1ccco1)c1nc2cc3c(cc2s1)OCCO3	-24.3%	29.5%	.	24.7%	-9.9%	.
O=C(Oc1ccc(Cl)c2cccnc12)C12CC3CC(CC(C3)C1)C2	6.7%	-9.0%	-0.6%	109.8%	22.3%	8.0%[59 µM]
CC(=O)Oc1ccc(N(C(C)=O)S(=O)(=O)c2cccs2)c2ccccc12	-24.4%	-2.4%	.	2.1%	-13.9%	12.6µM*
Cc1ccc(-c2nc3cnccn3c2Nc2c(C)cccc2C)o1	13.1%	9.4%	8.2%	?	?	44.7µM*
C=CCN1C(=O)/C(=C2/C(=O)N(CC(=O)O)c3ccccc32)S/C1=N/c1nccs1	12.6µM*	.	7.94µM*	.	.	1.2%[2.33 µM]
COc1ccc2cc(-c3[nH]ncc3CN3CCCC3c3nonc3C)ccc2c1 (stereo not given)	?	12.9%	-14.7%	12.8%	79.4µM*	-33.4%
CC(=O)Nc1nc(N2C(=O)c3ccccc3C2=O)n(-c2ccccc2)n1	?	-1.1%	32.6%[11.4 µM]	54.7%	79.4µM*	?
COc1ccc(CN2C(=O)c3ccccc3NC2c2ccc(OC)c(COc3ccc(NC(C)=O)cc3)c2)cc1 (stereo not given)	.	.	.	.	-23.8%	.
Oc1ccc(/C=N/Nc2cccc3cccnc23)c(O)c1	-10.0%	26.4%	?	-10.9%	?	5.62µM*
COC(=O)c1ccc2c(=O)n(CCCN3CCOCC3)c(=S)[nH]c2c1	-3.0%	-22.7%	3.9%	20.9%	-33.7%	?
O=C(/C=C/c1ccccc1)Oc1cccc2cccnc12	44.7µM*	-8.0%	-1.1%	58.0%	-3.0%	.
Clc1ccc(CN2CCN(c3ncccn3)CC2)c(Cl)c1	?	-0.7%	7.7%	?	17.8µM*	.
CCOC(=O)COc1ccc(F)cc1C(=O)c1ccn2nc(-c3ccc(Cl)cc3)cc2n1	-4.7%	8.1%	.	29.6%	-8.6%	-0.2%[59 µM]
O=c1[nH][nH]c2c(N=Cc3ccccc3O)ccc(F)c12	10µM*	11.2µM*	3.55µM*	11.2µM*	?	8.91µM*
C=CCn1c(Cc2ccccc2)n[nH]c1=S	-4.6%	-0.5%	?	23.4%	3.55µM*	.
CCCCOC(=O)c1c(C)oc2c1cc(NS(=O)(=O)c1cc(OC)ccc1OC)c1ccccc12	-15.8%[57.1 µM]	3.0%	.	6.0%	-31.3%	-28.6%[59 µM]
Cc1ccc(S(=O)(=O)COCCN2CCN(S(=O)(=O)c3ccc(C)cc3)CCC2=O)cc1	.	.	.	.	.	-50.0%[59 µM]
O=C(O)/C=C/C(=O)NCc1cn(-c2ccccc2)nc1-c1cccc(Br)c1	9.0%	-0.6%	.	3.8%	-11.3%	35.5µM*
SMILES	BAZ2B block	GLS inh	L3MBTL1 block	HP1b chromo inh	JMJD2A Tudor inh	G9a block
C=CCc1ccc(OCC(O)CN2CCCCC2)c(OC)c1 (stereo not given)	-1.6%	0.5%	0.1%	27.7%	-20.3%	?
O=C(CN1CCCC1)Nc1ccc2c(c1)CCC2	50.1µM*	-9.2%	-3.2%	-4.4%	3.16µM*	25.1µM*
C/C(=N\NC(=O)c1ccncc1)c1cccs1	-23.0%	1.1%	.	29.2%	3.0%	0.5%[59 µM]
O=C1CCCC2=C1C1(CCCC1)N=C(Nc1nc3cc(Cl)ccc3o1)N2	.	.	.	.	-20.6%	.
CCOC(=O)N1CCN(S(=O)(=O)CCNC(=O)c2cccc(OC)c2)CC1	-1.3%	4.3%	0.3%	22.3%	0.0%	50.1µM*
COc1cccc(CN2CCN(Cc3ccco3)CC2)c1	50.1µM*	0.3%	.	?	7.94µM*	10µM*
Cc1ccc(CN(Cc2ccco2)C(=O)c2ccccc2Cl)o1	?	-4.5%	.	9.9%	-34.9%	-27.1%[59 µM]
CC(=O)Nc1cc2c(c(Cl)c1Cl)-c1ccccc1C2=O	.	0.4%	.	-5.1%	?	.
Cc1c(N=N/C(C(=O)Nc2ccccc2)=C(/O)c2ccccc2)c(=O)n(-c2ccccc2)n1C	8.91µM*	11.3%	-5.8%	-3.7%	?	14.1µM*
CC(=O)N1CCN(c2ccc(NCc3cccs3)cc2)CC1	?	27.7%	-0.9%[11.4 µM]	-32.5%	-19.8%[11.4 µM]	6.31µM*
CC(C)CNC(=O)CSc1nc2scc(-c3ccccc3)c2c(=O)[nH]1	-24.3%	-1.7%	-1.2%	17.8%	-16.8%	11.2µM*
Cc1ccc(-c2csc(NC(=O)c3ccno3)n2)cc1	?	7.0%	.	24.2%	79.4µM*	50.1µM*
COc1ccc(N2CCn3c2nc2c3c(=O)n(CCCc3ccccc3)c(=O)n2C)c(OC)c1	?	-4.1%	-8.0%	-13.7%	?	31.6µM*
COc1cccc(OC)c1C(=O)N1CCN(Cc2ccccc2C)CC1	50.1µM*	-17.4%	2.9%	?	-31.5%[11.4 µM]	31.6µM*
COCCn1c(SCC(=O)NC(=O)NC(C)(C)C)nc2ccccc21	2.4%	-2.4%	.	26.6%	-11.0%	-32.7%[59 µM]

Source: PubChem (National Center for Advancing Translational Sciences (NCATS))
